# Source: PubChem BioAssay (NCATS)
# Values joined by “and” are separate entries in the source; they are usually repeats but may differ in a detail not shown here. Identical values can stand only once. Active and inactive are the calls of the source. Unless noted, the call rests on the fitted dose curve.
# Columns and labels:
# [1] = biological target: Cytochrome P450 2D6 (Homo sapiens) (UniProt P10635); assay: qHTS Assay for Inhibitors and Substrates of Cytochrome P450 2D6 (AID 891; active means well fitted inhibition curve with a large enough effect; inconclusive means small, poorly fitted or top-dose-only effect; inactive means no such curve, though single readings can be large or run the other way; further: nearly all actives have a fitted effect of over 60% in size; further: potency means the concentration at half of the fitted maximal effect)
# Chain of Cytochrome P450 2D6 (Homo sapiens) (P10635 whole entry, looked up): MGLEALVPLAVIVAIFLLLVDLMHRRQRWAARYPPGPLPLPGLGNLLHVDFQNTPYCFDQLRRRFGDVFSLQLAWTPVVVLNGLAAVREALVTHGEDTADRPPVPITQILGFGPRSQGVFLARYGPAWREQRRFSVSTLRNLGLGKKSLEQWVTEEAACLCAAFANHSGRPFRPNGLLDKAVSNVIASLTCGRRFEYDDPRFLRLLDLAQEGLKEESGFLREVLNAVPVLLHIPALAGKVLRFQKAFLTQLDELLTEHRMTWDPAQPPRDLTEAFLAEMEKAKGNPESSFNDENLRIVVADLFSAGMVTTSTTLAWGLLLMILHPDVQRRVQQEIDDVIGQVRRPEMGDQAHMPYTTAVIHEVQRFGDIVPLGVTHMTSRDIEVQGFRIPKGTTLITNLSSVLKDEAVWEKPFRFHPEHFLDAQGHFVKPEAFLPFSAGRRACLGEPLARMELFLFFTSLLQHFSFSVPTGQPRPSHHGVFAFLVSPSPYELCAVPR
# How it was run: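 Luminescent read-out of luciferin formed by 5 nM human CYP2D6 demethylating 30 uM Luciferin-ME EGE (Km level) over 60 min at room temperature after NADPH regeneration addition. Data normalized to full inhibition by 1.43 uM quinidine.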
# [2] = biological target: Glucocorticoid receptor (Homo sapiens) (UniProt P04150); assay: qHTS assay for small molecule agonists of glucocorticoid receptor signaling (AID 588532; active means well fitted curve in the direction sought with a large enough effect in the signal ratio, with a control signal flat; inconclusive means small, poorly fitted or top-dose-only effect, or a change in a side signal; inactive means no such curve, though single readings can be large or run the other way; the % refers to the signal ratio;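 further: 100% = dexamethasone at 0.1 µM and 0% = DMSO only wells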); conditions: HeLa MMTV-bla, beta-lactamase ratio, agonist, 18 h; stronger effect = higher value; percent of dexamethasone control, DMSO zero
# Chain of Glucocorticoid receptor (Homo sapiens) (P04150 whole entry, looked up): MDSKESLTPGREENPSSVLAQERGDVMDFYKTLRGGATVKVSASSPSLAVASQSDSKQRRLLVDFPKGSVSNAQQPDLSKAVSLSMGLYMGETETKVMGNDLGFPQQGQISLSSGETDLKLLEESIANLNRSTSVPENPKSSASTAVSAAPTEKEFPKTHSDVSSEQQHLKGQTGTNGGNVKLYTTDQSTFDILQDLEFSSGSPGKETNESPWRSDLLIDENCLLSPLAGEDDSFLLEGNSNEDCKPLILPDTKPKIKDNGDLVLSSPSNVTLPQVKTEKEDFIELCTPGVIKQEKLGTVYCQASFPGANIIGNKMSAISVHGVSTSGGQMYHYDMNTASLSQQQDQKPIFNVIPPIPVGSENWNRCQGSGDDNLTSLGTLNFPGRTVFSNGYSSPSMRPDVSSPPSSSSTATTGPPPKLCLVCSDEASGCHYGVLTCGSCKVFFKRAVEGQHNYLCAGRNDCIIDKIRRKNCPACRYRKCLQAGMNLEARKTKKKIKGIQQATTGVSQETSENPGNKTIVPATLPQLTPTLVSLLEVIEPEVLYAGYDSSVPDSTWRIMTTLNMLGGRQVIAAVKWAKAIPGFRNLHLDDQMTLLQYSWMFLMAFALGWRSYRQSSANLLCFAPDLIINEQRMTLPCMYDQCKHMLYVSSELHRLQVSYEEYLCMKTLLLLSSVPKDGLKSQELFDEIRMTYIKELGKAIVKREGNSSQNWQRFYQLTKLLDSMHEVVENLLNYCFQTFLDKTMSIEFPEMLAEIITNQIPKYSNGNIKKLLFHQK
# How it was run: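 Stimulation of a glucocorticoid response element-driven beta-lactamase gene was measured in HeLa cells. Responses were scaled between DMSO basal and 0.1 uM dexamethasone, then fitted for half-maximal stimulation.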
# [3] = qHTS assay for small molecule antagonists of peroxisome proliferator-activated receptor delta signaling (AID 588535; active means well fitted inhibition curve with a large enough effect in the signal ratio, with a control signal flat, not every such curve was filed as active; inconclusive means small, poorly fitted or top-dose-only effect, or effect the other way, or a change in a side signal; inactive means no such curve, though single readings can be large or run the other way; the % refers to the signal ratio;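 on max response: cells co-treated with a PPAR-delta agonist as stimulator during compound exposure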); conditions: HEK293T PPARd-UAS-bla, beta-lactamase FRET ratio, 18 h; 460 nm channel
# How it was run: (§1)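 Compounds tested in titration on PPAR-delta-UAS-bla HEK293T cells grown in charcoal/dextran-stripped serum (2%); beta-lactamase activity read via CCF4 emission at 460 and 530 nm.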
# [4] = biological target: Peroxisome proliferator-activated receptor delta (Homo sapiens) (UniProt Q03181); assay: as above
# Chain of Peroxisome proliferator-activated receptor delta (Homo sapiens) (Q03181 whole entry, looked up): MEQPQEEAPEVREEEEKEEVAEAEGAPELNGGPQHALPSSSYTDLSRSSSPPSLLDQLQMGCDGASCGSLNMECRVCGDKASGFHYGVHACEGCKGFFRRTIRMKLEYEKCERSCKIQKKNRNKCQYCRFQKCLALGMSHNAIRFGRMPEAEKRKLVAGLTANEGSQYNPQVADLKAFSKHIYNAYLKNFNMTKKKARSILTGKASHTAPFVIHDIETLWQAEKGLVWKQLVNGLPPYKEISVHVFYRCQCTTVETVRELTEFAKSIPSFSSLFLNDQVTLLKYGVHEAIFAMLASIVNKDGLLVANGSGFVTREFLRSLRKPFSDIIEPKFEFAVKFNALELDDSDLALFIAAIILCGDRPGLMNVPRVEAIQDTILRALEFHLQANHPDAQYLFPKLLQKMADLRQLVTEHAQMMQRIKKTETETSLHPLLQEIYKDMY
# How it was run: as §1
# [5] = qHTS assay for small molecule agonists of retinoid X receptor alpha signaling (AID 588544); conditions: HEK293T RXRa-UAS-bla, beta-lactamase reporter, 18 h; 530 nm emission
# [6] = qHTS assay for small molecule antagonists of retinoid X receptor alpha signaling (AID 588546; active means well fitted inhibition curve with a large enough effect in the signal ratio, with a control signal flat, not every such curve was filed as active; inconclusive means small, poorly fitted or top-dose-only effect, or effect the other way, or a change in a side signal; inactive means no such curve, though single readings can be large or run the other way; the % refers to the signal ratio;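 further: cells stimulated with 9-cis-retinoic acid as agonist; on the % scale 0 is the no-effect control and ±100 the full control effect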); conditions: HEK293T RXRa-UAS-bla, beta-lactamase ratio, antagonist mode; measured here: W530 green channel, cytotoxicity proxy
# How it was run: (§2)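 Beta-lactamase reporter inhibition, read as CCF4 fluorescence ratio (ex 405, em 460/530 nm) after 2 h at RT. HEK293T UAS-bla cells, 2500/well, were stimulated with 9-cis-RA at 500 or 100 nM final alongside test compound for 18 h at 37 C.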
# [7] = biological target: Retinoic acid receptor RXR-alpha (Homo sapiens) (UniProt P19793); assay: as above; conditions: HEK293T RXRa-UAS-bla, beta-lactamase ratio, antagonist mode
# Chain of Retinoic acid receptor RXR-alpha (Homo sapiens) (P19793 whole entry, looked up): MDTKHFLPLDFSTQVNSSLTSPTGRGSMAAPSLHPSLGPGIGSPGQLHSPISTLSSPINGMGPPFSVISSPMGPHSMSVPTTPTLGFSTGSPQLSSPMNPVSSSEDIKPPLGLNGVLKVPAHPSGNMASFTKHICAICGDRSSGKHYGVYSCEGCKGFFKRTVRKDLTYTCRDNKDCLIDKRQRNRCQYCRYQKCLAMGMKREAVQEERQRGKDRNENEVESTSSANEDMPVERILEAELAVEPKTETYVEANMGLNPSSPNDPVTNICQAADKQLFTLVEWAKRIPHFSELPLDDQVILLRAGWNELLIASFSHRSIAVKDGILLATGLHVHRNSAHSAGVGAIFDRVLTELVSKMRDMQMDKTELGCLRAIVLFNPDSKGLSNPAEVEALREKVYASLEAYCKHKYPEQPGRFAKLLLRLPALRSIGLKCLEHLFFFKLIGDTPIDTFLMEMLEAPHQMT
# How it was run: as §2
# [8] = biological target: Thyroid hormone receptor beta (Homo sapiens) (UniProt P10828); assay: qHTS assay for small molecule antagonists of thyroid hormone receptor beta signaling (AID 588547; active means well fitted inhibition curve with a large enough effect in the signal ratio, with a control signal flat, not every such curve was filed as active; inconclusive means small, poorly fitted or top-dose-only effect, or effect the other way, or a change in a side signal; the % refers to the signal ratio;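 further: cells stimulated with 0.4 nM T3 agonist during compound exposure; series mostly up to about 77 µM; on the % scale 0 is the no-effect control and ±100 the full control effect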); conditions: TR-UAS-bla HEK293, beta-lactamase ratio, antagonist mode, 18 h
# Chain of Thyroid hormone receptor beta (Homo sapiens) (P10828 whole entry, looked up): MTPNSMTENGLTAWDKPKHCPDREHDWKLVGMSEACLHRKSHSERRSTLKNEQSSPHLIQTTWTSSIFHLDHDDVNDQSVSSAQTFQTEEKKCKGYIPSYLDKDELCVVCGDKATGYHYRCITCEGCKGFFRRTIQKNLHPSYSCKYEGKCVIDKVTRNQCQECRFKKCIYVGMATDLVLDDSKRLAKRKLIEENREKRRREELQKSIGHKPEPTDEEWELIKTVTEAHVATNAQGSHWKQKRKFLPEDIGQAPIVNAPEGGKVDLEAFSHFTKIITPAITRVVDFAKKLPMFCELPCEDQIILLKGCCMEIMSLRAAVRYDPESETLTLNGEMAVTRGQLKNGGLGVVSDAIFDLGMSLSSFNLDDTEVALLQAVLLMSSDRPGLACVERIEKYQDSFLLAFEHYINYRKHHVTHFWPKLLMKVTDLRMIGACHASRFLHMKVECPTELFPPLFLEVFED
# How it was run: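 TR-UAS-bla GripTite HEK293 cells in 2% charcoal/dextran FBS medium were preincubated 4 h at 37 C, given compound (0.59 nM to 92 uM) plus 0.4 nM T3 (final) for 18 h, then CCF4 for 2 h at RT; Hill fit gave IC50.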
# [9] = biological target: Estrogen receptor (Homo sapiens) (UniProt P03372); assay: qHTS assay for small molecule antagonists of estrogen receptor alpha signaling (AID 588513; active means well fitted curve in the direction sought with a large enough effect in the signal ratio, with a control signal flat, not every such curve was filed as active; inconclusive means small, poorly fitted or top-dose-only effect, or effect the other way, or a change in a side signal; inactive means no such curve, though single readings can be large or run the other way; the % refers to the signal ratio; further: potency means the concentration at half of the fitted maximal effect)
# Chain of Estrogen receptor (Homo sapiens) (P03372 whole entry, looked up): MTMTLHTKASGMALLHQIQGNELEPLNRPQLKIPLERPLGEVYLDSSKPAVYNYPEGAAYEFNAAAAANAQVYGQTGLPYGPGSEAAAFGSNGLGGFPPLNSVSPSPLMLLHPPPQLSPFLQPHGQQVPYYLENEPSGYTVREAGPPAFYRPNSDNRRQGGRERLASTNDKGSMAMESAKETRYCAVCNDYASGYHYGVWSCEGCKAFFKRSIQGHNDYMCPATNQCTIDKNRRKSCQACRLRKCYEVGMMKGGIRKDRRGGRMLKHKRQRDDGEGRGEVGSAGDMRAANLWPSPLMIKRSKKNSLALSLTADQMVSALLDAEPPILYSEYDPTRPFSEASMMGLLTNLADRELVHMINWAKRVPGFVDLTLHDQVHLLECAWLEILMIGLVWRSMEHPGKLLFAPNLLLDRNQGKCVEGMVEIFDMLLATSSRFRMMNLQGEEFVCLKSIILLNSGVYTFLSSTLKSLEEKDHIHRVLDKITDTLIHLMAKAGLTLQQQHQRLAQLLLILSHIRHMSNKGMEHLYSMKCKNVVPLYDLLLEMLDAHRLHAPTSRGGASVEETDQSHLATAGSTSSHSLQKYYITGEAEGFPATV
# How it was run: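 Beta-lactamase reporter, antagonist mode, HEK 293 GripTite cells; 0.5nM E2 stimulus, 18 h, 37 C; CCF4 dye 2 h RT; fluorescence. IC50 and efficacy from Hill fits, normalized to E2 and DMSO.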
# [10] = biological target: Estrogen receptor (Homo sapiens) (UniProt P03372); assay: qHTS assay for small molecule agonists of estrogen receptor alpha signaling (AID 588514);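 further: 0% = vehicle only and 100% = reference agonist; nearly all actives have a fitted effect of over 70% in size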
# How it was run: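 Read-out: CCF4 fluorescence from a beta-lactamase reporter in ER-alpha-UAS-bla HEK 293 cells after 18 hrs of compound exposure at 37 C. Normalized to 20 nM 17-beta-estradiol (100%) and DMSO (0%).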
# [11] = biological target: Bile acid receptor (Homo sapiens) (UniProt Q96RI1); assay: qHTS assay for small molecule antagonists of farnesoid X receptor signaling (AID 588526); further: potency means the concentration at half of the fitted maximal effect
# Chain of Bile acid receptor (Homo sapiens) (Q96RI1 whole entry, looked up): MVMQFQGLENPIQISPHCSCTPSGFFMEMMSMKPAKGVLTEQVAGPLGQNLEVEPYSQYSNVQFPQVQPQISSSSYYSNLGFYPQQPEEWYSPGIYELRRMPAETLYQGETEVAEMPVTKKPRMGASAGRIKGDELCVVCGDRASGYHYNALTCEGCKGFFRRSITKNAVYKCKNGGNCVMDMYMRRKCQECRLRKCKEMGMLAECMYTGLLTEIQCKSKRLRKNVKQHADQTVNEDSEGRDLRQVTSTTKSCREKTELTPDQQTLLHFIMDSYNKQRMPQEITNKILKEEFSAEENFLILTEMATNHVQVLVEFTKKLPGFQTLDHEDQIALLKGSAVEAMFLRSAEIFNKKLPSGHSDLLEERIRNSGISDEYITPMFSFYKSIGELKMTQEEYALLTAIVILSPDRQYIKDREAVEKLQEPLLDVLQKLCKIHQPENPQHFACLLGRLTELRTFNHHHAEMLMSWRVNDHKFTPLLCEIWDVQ
# How it was run: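 Concentration-response titrations were fitted to the Hill equation for half-maximal inhibition and maximal response, with data normalised to 50 uM chenodeoxycholic acid and DMSO control wells. Cells: FXR-UAS-bla HEK293T, dialyzed FBS.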
# [12] = biological target: Peroxisome proliferator-activated receptor gamma (Homo sapiens) (UniProt P37231); assay: qHTS assay for small molecule antagonists of peroxisome proliferator-activated receptor gamma signaling (AID 588537; active means well fitted inhibition curve with a large enough effect in the signal ratio, with a control signal flat, not every such curve was filed as active; inconclusive means small, poorly fitted or top-dose-only effect, or effect the other way, or a change in a side signal; the % refers to the signal ratio; further: potency means the concentration at half of the fitted maximal effect)
# Chain of Peroxisome proliferator-activated receptor gamma (Homo sapiens) (P37231 whole entry, looked up): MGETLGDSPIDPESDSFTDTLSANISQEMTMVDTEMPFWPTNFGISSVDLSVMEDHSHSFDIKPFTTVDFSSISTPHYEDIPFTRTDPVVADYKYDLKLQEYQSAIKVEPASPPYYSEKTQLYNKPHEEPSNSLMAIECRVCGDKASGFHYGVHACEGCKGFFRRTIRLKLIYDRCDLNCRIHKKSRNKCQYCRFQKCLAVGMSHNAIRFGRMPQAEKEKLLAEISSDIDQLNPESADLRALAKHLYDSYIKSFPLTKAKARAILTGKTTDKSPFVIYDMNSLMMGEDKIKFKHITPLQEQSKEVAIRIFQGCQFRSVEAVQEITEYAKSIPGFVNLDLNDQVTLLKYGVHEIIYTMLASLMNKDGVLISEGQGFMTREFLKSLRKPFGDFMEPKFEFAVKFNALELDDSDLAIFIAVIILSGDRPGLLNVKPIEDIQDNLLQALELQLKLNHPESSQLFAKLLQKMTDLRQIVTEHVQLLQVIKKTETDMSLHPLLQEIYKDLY
# How it was run: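 HEK293 cells, PPAR-gamma-UAS-bla, 3000/well. Pre-incubation 6-6.5 h, 37 C. Compound titration with rosiglitazone 50 nM final, 16 h. CCF4 dye, 2 h RT, dual-emission fluorescence.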
# [13] = biological target: Glucocorticoid receptor (Homo sapiens) (UniProt P04150); assay: qHTS assay for small molecule antagonists of glucocorticoid receptor signaling (AID 588533; active means well fitted inhibition curve with a large enough effect in the signal ratio, with a control signal flat, not every such curve was filed as active; inconclusive means small, poorly fitted or top-dose-only effect, or effect the other way, or a change in a side signal; the % refers to the signal ratio;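 further: cells stimulated with 2 nM dexamethasone as agonist; on the % scale 0 is the no-effect control and ±100 the full control effect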)
# How it was run: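 Antagonist-mode qHTS: compound titrations added to GRE-bla HeLa cells, then dexamethasone 2 nM final; 18 h, 37 C. CCF4 FRET fluorescence normalized to dexamethasone and DMSO; IC50 from Hill fit.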
# [14] = biological target: Peroxisome proliferator-activated receptor gamma (Homo sapiens) (UniProt P37231); assay: qHTS assay for small molecule agonists of peroxisome proliferator-activated receptor gamma signaling (AID 588536; active means well fitted curve in the direction sought with a large enough effect in the signal ratio, with a control signal flat, not every such curve was filed as active; inconclusive means small, poorly fitted or top-dose-only effect, or effect the other way, or a change in a side signal; inactive means no such curve, though single readings can be large or run the other way; the % refers to the signal ratio;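 further: 0% = DMSO basal wells and 100% = rosiglitazone at 2 µM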)
# How it was run: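 Using GeneBLAzer HEK293 cells, response was quantified by CCF4 fluorescence and normalized between basal DMSO (0%) and rosiglitazone 2 uM (100%); curves yielded half-maximal stimulation concentration and efficacy.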
# [15] = biological target: Vitamin D3 receptor (Homo sapiens) (UniProt P11473); assay: qHTS assay for small molecule antagonists of vitamin D receptor signaling (AID 588541);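 further: receptor activated by calcitriol during compound treatment; series mostly up to about 77 µM; on the % scale 0 is the no-effect control and ±100 the full control effect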
# Chain of Vitamin D3 receptor (Homo sapiens) (P11473 whole entry, looked up): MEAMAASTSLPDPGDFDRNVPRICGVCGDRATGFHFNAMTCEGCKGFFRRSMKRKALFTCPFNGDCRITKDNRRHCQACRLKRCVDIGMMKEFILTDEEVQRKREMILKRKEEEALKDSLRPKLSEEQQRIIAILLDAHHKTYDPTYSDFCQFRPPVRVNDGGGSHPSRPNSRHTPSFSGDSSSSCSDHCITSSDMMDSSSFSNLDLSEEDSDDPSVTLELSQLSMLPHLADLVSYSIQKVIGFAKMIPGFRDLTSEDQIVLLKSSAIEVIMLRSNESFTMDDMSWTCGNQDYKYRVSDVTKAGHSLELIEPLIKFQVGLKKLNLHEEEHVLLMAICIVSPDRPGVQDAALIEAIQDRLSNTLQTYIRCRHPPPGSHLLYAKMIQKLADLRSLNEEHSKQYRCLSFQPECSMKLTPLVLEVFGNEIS
# How it was run: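 VDR-UAS-bla HEK293T cells (2000/well, 2% charcoal-stripped FBS) were treated with titrated compounds plus 1-alpha,25-dihydroxyvitamin D3 (50 nM or 3 nM final) for 16 h at 37 C. CCF4 beta-lactamase fluorescence was read; Hill fits gave IC50.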
# [16] = qHTS assay for small molecule agonists of the antioxidant response element (ARE) signaling pathway (AID 651741; active means well fitted activation curve with a large enough effect in the signal ratio; inconclusive means small, poorly fitted or top-dose-only effect, or effect the other way, or a change in a side signal; the % refers to the signal ratio; further: potency means the concentration at half of the fitted maximal effect; on activation: % of control where 0% means no effect)
# How it was run: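 Beta-lactamase reporter expression driven by the antioxidant response element in HepG2 cells was detected by fluorescence with LiveBLAzer B/G FRET substrate (2 h, room temperature) following 16 h compound treatment at 37 C.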
# [17] = qHTS assay for small molecule activators of the nuclear factor-kappa B (NF-kB) signaling pathway (AID 651749; active means well fitted activation curve with a large enough effect in the signal ratio; inconclusive means small, poorly fitted or top-dose-only effect, or a change in a side signal; the % refers to the signal ratio; further: series mostly up to about 77 µM; % of control where 0% means no effect); conditions: NF-kB-bla ME-180 cells, beta-lactamase FRET ratio, 16 h; stronger effect = higher value
# How it was run: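 Beta-lactamase reporter expression, controlled by NF-kB response elements in ME-180 cells, was quantified fluorometrically via FRET disruption; cells at 2,000/well had been incubated with 23 nL test compound for 16 hr.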
smiles,measurement,setting,value
CC[C@H]1C(=O)OC[C@@H]1Cc1cncn1C,Potency,[1],inactive
CCC/C=C(\CCC)C(NS(=O)(=O)CC12CCC(CC1=O)C2(C)C)c1ccc(C(=O)OC)cc1 (centres undefined),Potency,[1],5.01 µM (active)
c1ccc2c(c1)Cc1cc3cc4c(cc3nc1-2)OCO4,Potency,[1],1.26 µM (active)
NCCC[C@@H](CC(=O)N[C@@H]1CCNC[C@H]1C(=O)N[C@H](CC(=O)N[C@@H](CCC(=O)O)CC(=O)O)Cc1ccccc1)NC(=O)C[C@H](CO)NC(=O)[C@@H]1CCCC[C@H]1N,Potency,[1],inactive
CCCC[C@H]1C[C@@H]1[C@@H]1N(P(=O)(c2ccccc2)c2ccccc2)[C@](CO)(c2ccccc2)CC12CC2,Potency,[1],2.51 µM (active)
C[C@@H](C(=O)NCCc1c[nH]c2ccccc12)[C@H]1C[C@]1(C)[C@H](NC(=O)OCc1ccccc1)c1ccccc1,Potency,[1],2 µM (active)
CCC/C=C(\CCC)C(NS(=O)(=O)c1cccs1)c1ccc(C(=O)OC)cc1 (centres undefined),Potency,[1],6.31 µM (active)
CCC[C@@H]1C[C@@]1(CCC)C(NC(=O)c1ccccc1)c1cccc(Cl)c1 (some centres undefined),Potency,[1],3.16 µM (active)
O=C(/C=C/c1ccc(O)c(O)c1)OC1C[C@](O)(C(=O)O)C[C@@H](O)[C@H]1O (some centres undefined),activation,[2],6.81% (inactive) and -6.91% (inactive)
same,max response,[3],3.46% and 31.4%
same,outcome,[4],inactive
same,max response,[5],6.31% and 0.0385%
same,max response,[6],-7.31% and 4.34%
same,max response,[7],-11.4% (inactive) and -2.14% (inactive)
same,activity change % (negative = inhibition),[8],-9.6% (inactive) and 0.221% (inactive)
Cc1cc(O)c(C(C)(C)C)cc1Sc1cc(C(C)(C)C)c(O)cc1C,Potency,[9],12.6 µM [inconclusive] (active)
same,outcome,[10],inactive
same,Potency,[11],22.4 µM (active)
same,activation,[2],26% (inactive)
same,Potency,[12],39.8 µM (active) and 25.1 µM (active)
CCC/C=C(\CCC)C(NC(=O)c1ccc(C(F)(F)F)cc1)c1ccccc1 (centres undefined),Potency,[1],7.94 µM (active)
Cc1cccc(O)c1C,Potency,[9],inactive
same,outcome,[10],inactive
same,Potency,[11],inactive
same,activation,[2],5.02% (inactive)
same,Potency,[13],inactive
same,max response,[3],-7.79%
same,outcome,[4],inactive
same,outcome,[14],inactive
same,Potency,[12],inactive
same,Potency,[15],inactive
same,max response,[5],-18.7%
same,max response,[6],10.3%
same,max response,[7],20.3% (inactive)
same,activity change % (negative = inhibition),[8],4.76% (inactive)
CCCCCCCC[N+](CCCCCCCC)(CCCCCCCC)CCCCCCCC,Potency,[15],inactive
same,Potency,[16],8.41 µM (active)
CN1[C@H]2CC(OC(=O)[C@H](CO)c3ccccc3)C[C@H]1[C@H]1O[C@H]12 (some centres undefined),Potency,[9],inactive
same,outcome,[10],inactive
same,max response,[3],-6.66% and 15.5%
same,outcome,[4],inactive
same,outcome,[14],inactive
same,Potency,[15],inactive
same,max response,[5],3.87% and -2.7%
same,max response,[6],-12.3% and -10.2%
same,max response,[7],-1.24% (inactive) and 3.3% (inactive)
same,activity change % (negative = inhibition),[8],-22.7% (inactive) and -1.59% (inactive)
same,Potency,[16],inactive
CCCCCC/C(C=O)=C\c1ccccc1,Potency,[11],inactive
same,activation,[2],-2.77% (inactive)
same,max response,[3],24.4%
same,outcome,[4],inactive
same,outcome,[14],inactive
same,Potency,[15],inactive
same,max response,[5],3.46%
same,max response,[6],10.6%
same,max response,[7],9.05% (inactive)
same,activity change % (negative = inhibition),[8],8.8% (inactive)
same,Potency,[16],inactive
same,activation,[17],-0.556% (inactive)
O=Cc1ccc(Cl)c(Cl)c1,activation,[2],-2.24% (inactive)
same,Potency,[13],inactive
same,max response,[3],20.6%
same,outcome,[4],inactive
same,outcome,[14],inactive
same,Potency,[15],inactive
same,max response,[5],2.17%
same,activity change % (negative = inhibition),[8],11% (inactive)
same,activation,[17],-0.954% (inactive)
